Source: PubChem
Only some compounds are listed: those with a hit (about 21% of all), similar ones and a draw of the others.
NS1 function inh = blocks influenza NS1 protein function; Potency, µM (doses to about 46.1 µM), without a hit: top-dose activity, positive = more growth; actives 0.4% (n = 270,000); calls by dose curve; also: potency is read from the fitted curve at half-maximal effect; actives are rising curves; nearly all actives have a fitted effect of over 50% in size
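Compounds were scored for reversing the slow growth caused by influenza A NS1 in S. cerevisiae, measured by optical density at 600 nm. Assay medium contained 2% galactose at pH 6.0; NS1-free yeast of the same strain were the positive control.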
Shiga inhibitor = inhibitors of Shiga toxin in Vero cells. Vero cells, Shiga toxin protein synthesis inhibition reporter. inhibition, % at 38.7 µM. actives 9.2% (n = 290,000). AID 2315; in the data active = inhibition mostly above about 28%, no sharp cut-off; inactive = mostly below about 43%; also: 0% is about no effect
Pf growth 96h = P. falciparum growth inhibition at 96 hour, primary screen for plastid delayed-death inhibitors | Potency, µM (titrated, usually from 28.7 µM), inactives show at the highest dose activity change, negative = inhibition, actives largely listed as inhibitors | P. falciparum luciferase reporter growth, 96 h | actives 6.9% (n = 320,000); also: potency is read from the fitted curve at half-maximal effect; % is scaled to controls: 0 for no effect and ±100 for the full control effect
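P. falciparum expressing integrated firefly luciferase, in erythrocytes at 2% hematocrit, 0.05% parasitemia, incubated with compounds 96 h at 37 C, 5% CO2. Growth inhibition read as loss of luminescence; two-generation exposure targets delayed-death apicoplast inhibitors.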
CHX counter = affects cycloheximide protein synthesis inhibition readout, counter-screen. max response, %. actives 12% (n = 300,000). cell reporter, cycloheximide protein synthesis inhibition counterscreen; in the data active = max response mostly above about 13%, no sharp cut-off; inactive = mostly below about 14%; also: read at 38.3 µM for the half of the compounds with a filed dose; 0% is about no effect
FBPA Giardia inh = Giardia lamblia aldolase inhibition | A8B2U2 | actives 0.71% (n = 290,000) | AID 2451 | Potency, µM (top dose mostly 59.6 µM), inactives show at the highest dose activity, negative = inhibition, hits mostly inhibitors | purified Giardia FBPA; also: potency is read from the fitted curve at half-maximal effect; % is scaled to controls: 0 for no effect and ±100 for the full control effect; nearly all actives have a fitted effect of over 55% in size
Target sequence (A8B2U2 whole entry, looked up): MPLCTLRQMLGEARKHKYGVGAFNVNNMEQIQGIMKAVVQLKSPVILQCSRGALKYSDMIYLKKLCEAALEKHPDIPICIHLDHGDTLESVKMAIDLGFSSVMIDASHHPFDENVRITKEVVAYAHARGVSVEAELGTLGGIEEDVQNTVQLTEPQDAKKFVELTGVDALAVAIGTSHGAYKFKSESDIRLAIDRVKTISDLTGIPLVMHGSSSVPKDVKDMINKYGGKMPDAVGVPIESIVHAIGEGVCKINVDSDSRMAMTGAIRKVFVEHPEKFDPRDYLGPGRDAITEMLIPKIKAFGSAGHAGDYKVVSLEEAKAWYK
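Giardia FBPA (40 nM reagent) was preincubated 10 min at RT with compound (up to 57.5 uM final), then substrate plus GAPDH/TPI/NAD/arsenate coupling system with diaphorase/resazurin was added; resorufin fluorescence (525/598 nm) was read after 20 min.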
Pf growth 48h = P. falciparum growth inhibition at 48 hours (one generation). AID 504832. P. falciparum luciferase growth in erythrocytes, 48 h. actives 5.9% (n = 310,000). Potency, µM (titrated, usually from 28.7 µM), for the others: at the highest dose activity change, negative = inhibition, usual class: inhibitors; also: potency is read from the fitted curve at half-maximal effect; % is scaled to controls: 0 for no effect and ±100 for the full control effect
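A one-generation exposure of luciferase-tagged malaria parasites in RPMI 1640/Albumax erythrocyte culture, 37 C and 5% CO2. Inhibition is inferred from decreased luminescence after adding detection reagent.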
* hit, by the source's call; [ ] = remark or other dose. Unless noted, calls follow the shape of the dose curve; as a rule, active = well fitted curve in the direction sought with a large enough effect; inconclusive = small, poorly fitted or top-dose-only effect, or another doubt; inactive = no such curve, though single readings can be large; an effect the other way counts as inactive or inconclusive.

What do the screens show for `O=C1Nc2ccccc2/C1=N\N=C\c1ccc(O)c(O)c1`?
NS1 function inh: -1%; Shiga inhibitor: 5; Pf growth 96h: -2%; CHX counter: 9; FBPA Giardia inh: -28%; Pf growth 48h: 2%

What do the screens show for `Cc1nn(CC2CC2)c(=O)n1-c1ccccc1`?
Shiga inhibitor: 3; Pf growth 96h: 94%; CHX counter: 1; FBPA Giardia inh: 8%; Pf growth 48h: 61%

Results for CN(C)CCCn1cnc2cc(Cl)c(Cl)cc21 ?
NS1 function inh: -3%

Results for COc1cc(NC(=S)NC(C)=O)ccc1NC(=O)C(C)C ?
NS1 function inh: -46%; Shiga inhibitor: 61*; Pf growth 96h: 32%; CHX counter: 25*; FBPA Giardia inh: -1%; Pf growth 48h: 45%

How did C(=C\c1nc(N2CCCCCC2)c2ccccc2n1)/c1ccccc1 do in these assays?
NS1 function inh: -42%; Shiga inhibitor: 36*; Pf growth 96h: 50%; CHX counter: 23*; FBPA Giardia inh: 2%; Pf growth 48h: -96%

What do the screens show for `Cc1cccc(NC(=S)N/N=C2/CCCCc3ccccc32)c1`?
NS1 function inh: inconclusive; Shiga inhibitor: -5; Pf growth 96h: inconclusive; CHX counter: -5; FBPA Giardia inh: 2%; Pf growth 48h: inconclusive

Results for COc1ccc(OCc2cc(C(=O)N(C)Cc3cc(C4CC4)n[nH]3)no2)c(Cl)c1 ?
NS1 function inh: -14%; Shiga inhibitor: 138*; Pf growth 96h: -21%; CHX counter: 40*; FBPA Giardia inh: inconclusive; Pf growth 48h: 9.3µM*

How did C[C@@]12C=CC(=O)C=C1CC[C@H]1[C@H]3CC[C@](O)(C(=O)CO)[C@]3(C)CC(=O)[C@@H]12 do in these assays?
FBPA Giardia inh: 2%[21.7 µM]

Results for CC1=C([N+](=O)[O-])C(c2ccc(Cl)cc2)NC(=O)N1C (stereo unspecified) ?
NS1 function inh: 18%; Shiga inhibitor: -7; Pf growth 96h: inconclusive; CHX counter: 1; FBPA Giardia inh: 11%; Pf growth 48h: 19%

What do the screens show for `Cc1nc(=O)c(-c2ccccc2)c(C)n1-c1ccc(C(=O)O)cc1`?
NS1 function inh: -4%; Shiga inhibitor: 23; Pf growth 96h: 1.7µM*; CHX counter: -4; FBPA Giardia inh: 6%; Pf growth 48h: -23%

How did C=C(C)C(=O)c1ccc(OC)cc1 do in these assays?
FBPA Giardia inh: 0%

Results for CCCC(=O)Nc1ccc(NC(=O)c2cccc(OC)c2)nc1 ?
NS1 function inh: -7%; Shiga inhibitor: 119*; Pf growth 96h: inconclusive; CHX counter: 33*; FBPA Giardia inh: 4%; Pf growth 48h: 100%

How did Cc1ccc(S(=O)(=O)N(Cc2n[nH]c(=S)n2-c2ccccc2)c2cccc(Cl)c2)cc1 do in these assays?
NS1 function inh: 11%; Shiga inhibitor: 16; Pf growth 96h: -19%; CHX counter: -2; FBPA Giardia inh: 18%; Pf growth 48h: inconclusive

How did COc1ccc(C(=O)Nc2nc3ccccc3[nH]2)cc1 do in these assays?
NS1 function inh: -29%; Shiga inhibitor: -10; Pf growth 96h: -85%; CHX counter: -8; FBPA Giardia inh: -9%; Pf growth 48h: -59%

How did CCN(CC)C(=O)CC(c1ccc(OC)cc1)c1c(O)cc(OC)cc1OC (stereo unspecified) do in these assays?
NS1 function inh: 5%; Shiga inhibitor: 16; Pf growth 96h: -15%; CHX counter: -9; FBPA Giardia inh: -12%; Pf growth 48h: inconclusive

Results for O=C(CN1CCN(c2ccc(F)cc2)CC1)NCc1ccc(Cl)cc1 ?
NS1 function inh: -10%; Shiga inhibitor: -10; Pf growth 96h: -25%; CHX counter: 1; FBPA Giardia inh: 7%; Pf growth 48h: -13%

What do the screens show for `Cc1onc(-c2ccccc2Cl)c1-c1nc(-c2ccccn2)no1`?
NS1 function inh: -264%; Shiga inhibitor: -2; Pf growth 96h: 22%; CHX counter: 2; FBPA Giardia inh: 10%; Pf growth 48h: 21%

Results for CCOC(=O)c1c(NC(=O)Cn2nc([N+](=O)[O-])c(Br)c2C)sc2c1CCC(C)C2 (stereo unspecified) ?
NS1 function inh: 3%; Shiga inhibitor: -10; Pf growth 96h: 0.013µM*; CHX counter: 1; FBPA Giardia inh: 0%; Pf growth 48h: -27%

Results for O=C(CCC1COc2ccccc2O1)NCC1COc2ccccc2O1 (stereo unspecified) ?
NS1 function inh: -45%; Shiga inhibitor: 3; CHX counter: 1; FBPA Giardia inh: 1%; Pf growth 48h: 1%

How did O=C(COC(=O)CNC(=O)c1ccccc1)Nc1ccc(F)c([N+](=O)[O-])c1 do in these assays?
Shiga inhibitor: 17; Pf growth 96h: -9%; CHX counter: 2; FBPA Giardia inh: -2%; Pf growth 48h: 23%

How did O=C(/C=C\c1ccco1)Oc1cccc2cccnc12 do in these assays?
Shiga inhibitor: 18; Pf growth 96h: -13%; CHX counter: 23*; FBPA Giardia inh: inconclusive; Pf growth 48h: inconclusive

What do the screens show for `Cc1ccc(NC(=O)c2ccc(OC(F)F)cc2)cc1S(=O)(=O)N(C)C`?
NS1 function inh: 8%; Shiga inhibitor: 0; Pf growth 96h: inconclusive; CHX counter: 29*; FBPA Giardia inh: -10%; Pf growth 48h: 5%

What do the screens show for `COc1ccc(C(=O)N(CCc2ccccc2)Cc2ccccc2)cc1S(=O)(=O)N1CCOCC1`?
Pf growth 96h: 8.3µM*; Pf growth 48h: inconclusive

What do the screens show for `COc1cccc(/C=C/c2ccc3cccc(O)c3n2)c1OC`?
NS1 function inh: -77%; Shiga inhibitor: 127*; Pf growth 96h: inconclusive; CHX counter: 58*; FBPA Giardia inh: -2%

Results for Cc1cc(NC(=O)c2c(F)cccc2Cl)no1 ?
NS1 function inh: 6%; Shiga inhibitor: 56*; Pf growth 96h: 82%; CHX counter: 13*; FBPA Giardia inh: -1%; Pf growth 48h: 0%

Results for CN1CCN(c2ccccc2NC(=O)c2ccc3c(c2)OCCO3)CC1 ?
NS1 function inh: -6%; Shiga inhibitor: 11; Pf growth 96h: 25%; CHX counter: -1; FBPA Giardia inh: 5%; Pf growth 48h: 9%

What do the screens show for `COc1cc2c(cc1OC)-c1cc(Nc3cccc(F)c3)nc(=O)n1CC2`?
NS1 function inh: 2%; Shiga inhibitor: 3; Pf growth 96h: 4.1µM*; CHX counter: -3; FBPA Giardia inh: 1%; Pf growth 48h: inconclusive

What do the screens show for `CCc1[nH]nc(C(=O)N2CCCC(CCC(=O)N3CCN(c4ccccn4)CC3)C2)c1C` (stereo unspecified)?
NS1 function inh: 8%; Shiga inhibitor: 34; Pf growth 96h: 9%; CHX counter: 13*; FBPA Giardia inh: 4%; Pf growth 48h: inconclusive

How did CN(C)/C=C(\C#N)S(=O)(=O)c1ccccc1 do in these assays?
NS1 function inh: 6%; Shiga inhibitor: -13; Pf growth 96h: -15%; CHX counter: -5; FBPA Giardia inh: 5%; Pf growth 48h: 2%
